# Where “and” joins values, the source holds several entries; their conditions need not be identical. Equal values may be shown once. About 2,000 (36%) of roughly 5,500 compounds were called active. Another 18% or so got no clear call; they are omitted. Some of the results follow. Unmarked numbers belong to inactive results. No stated cut-off is given here; in the data, active means normalized growth mostly below about 0.91 (no sharp cut-off); inconclusive means no clear call, values can overlap the other calls; inactive means mostly above about 0.92.
# Assay: chemical genetic growth profiling, strain panel (AID 1159580);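 further: tested at 20 µM; growth read once vehicle control cultures reached saturation at 30 °C; 1 = growth at the plate median or of vehicle wells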
# Conditions: growth OD
smiles,measurement,setting,value
Cn1c(=O)c2c(ncn2C)n(C)c1=O,normalized growth,"S. cerevisiae deletion strains, locus YJR043C, strain POL32, stronger effect = lower value",1.02
same,normalized growth,"S. cerevisiae deletion strains, locus YJR066W, strain TOR1, stronger effect = lower value",0.97
same,normalized growth,"S. cerevisiae deletion strains, locus YJR075W, strain HOC1, stronger effect = lower value",1
same,normalized growth,"S. cerevisiae deletion strains, locus YKL009W, strain mrt4, stronger effect = lower value",1.03
same,normalized growth,"S. cerevisiae deletion strains, locus YKL068W, stronger effect = lower value",1.01
same,normalized growth,"S. cerevisiae deletion strains, locus YKL085W, strain MDH1 (second series), stronger effect = lower value",0.991
same,normalized growth,"S. cerevisiae deletion strains, locus YKL085W, strain MDH1, stronger effect = lower value",0.991
same,normalized growth,"S. cerevisiae deletion strains, locus YKL160W, strain elf1, stronger effect = lower value",1.02
same,normalized growth,"S. cerevisiae deletion strains, locus YKR001C, strain vps1, stronger effect = lower value",1
same,normalized growth,"S. cerevisiae deletion strains, locus YKR026C, strain gcn3, stronger effect = lower value",0.965
same,normalized growth,"S. cerevisiae deletion strains, locus YKR091W, strain srl3, stronger effect = lower value",0.969
same,normalized growth,"S. cerevisiae deletion strains, locus YLL001W, strain dnm1, stronger effect = lower value",0.932
same,normalized growth,"S. cerevisiae deletion strains, locus YLL026W, stronger effect = lower value",0.962
same,normalized growth,"S. cerevisiae deletion strains, locus YLL041C, strain sdh2, stronger effect = lower value",0.976
same,normalized growth,"S. cerevisiae deletion strains, locus YLR027C, strain aat2, stronger effect = lower value",0.976
same,normalized growth,"S. cerevisiae deletion strains, locus YLR039C, strain RIC1, stronger effect = lower value",0.989
same,normalized growth,"S. cerevisiae deletion strains, locus YLR058C, strain SHM2, stronger effect = lower value",1
same,normalized growth,"S. cerevisiae deletion strains, locus YLR102C, strain apc9, stronger effect = lower value",1.01
same,normalized growth,"S. cerevisiae deletion strains, locus YLR113W, strain HOG1, stronger effect = lower value",1.04
same,normalized growth,"S. cerevisiae deletion strains, locus YLR221C, strain rsa3, stronger effect = lower value",0.89 (active)
same,normalized growth,"S. cerevisiae deletion strains, locus YLR258W, strain gsy2, stronger effect = lower value",0.976
same,normalized growth,"S. cerevisiae deletion strains, locus YLR262C, strain YPT6 (second series), stronger effect = lower value",0.996
same,normalized growth,"S. cerevisiae deletion strains, locus YLR262C, strain YPT6, stronger effect = lower value",0.988
same,normalized growth,"S. cerevisiae deletion strains, locus YLR268W, strain sec22, stronger effect = lower value",1.03
same,normalized growth,"S. cerevisiae deletion strains, locus YLR320W, strain mms22, stronger effect = lower value",0.987
same,normalized growth,"S. cerevisiae deletion strains, locus YLR330W, strain CHS5, stronger effect = lower value",0.999
same,normalized growth,"S. cerevisiae deletion strains, locus YLR342W, strain FKS1 (second series), stronger effect = lower value",1.03
same,normalized growth,"S. cerevisiae deletion strains, locus YLR342W, strain FKS1, stronger effect = lower value",0.983
same,normalized growth,"S. cerevisiae deletion strains, locus YLR357W, strain rsc2, stronger effect = lower value",0.98
same,normalized growth,"S. cerevisiae deletion strains, locus YLR370C, strain arc18, stronger effect = lower value",0.936
same,normalized growth,"S. cerevisiae deletion strains, locus YLR371W, strain rom2, stronger effect = lower value",0.989
same,normalized growth,"S. cerevisiae deletion strains, locus YLR384C, strain iki3, stronger effect = lower value",0.97
same,normalized growth,"S. cerevisiae deletion strains, locus YLR418C, strain cdc73, stronger effect = lower value",0.947
same,normalized growth,"S. cerevisiae deletion strains, locus YML016C, strain PPZ1, stronger effect = lower value",0.995
same,normalized growth,"S. cerevisiae deletion strains, locus YML032C, strain rad52, stronger effect = lower value",1.01
same,normalized growth,"S. cerevisiae deletion strains, locus YML120C, strain ndi1, stronger effect = lower value",0.926
same,normalized growth,"S. cerevisiae deletion strains, locus YML124C, strain tub3, stronger effect = lower value",1
same,normalized growth,"S. cerevisiae deletion strains, locus YMR058W, strain fet3, stronger effect = lower value",0.96
same,normalized growth,"S. cerevisiae deletion strains, locus YMR078C, strain ctf18, stronger effect = lower value",0.995
same,normalized growth,"S. cerevisiae deletion strains, locus YMR125W, strain sto1, stronger effect = lower value",0.954
same,normalized growth,"S. cerevisiae deletion strains, locus YMR129W, stronger effect = lower value",0.988
same,normalized growth,"S. cerevisiae deletion strains, locus YMR205C, strain PFK2, stronger effect = lower value",0.991
same,normalized growth,"S. cerevisiae deletion strains, locus YMR223W, strain ubp8, stronger effect = lower value",1
same,normalized growth,"S. cerevisiae deletion strains, locus YMR231W, strain pep5, stronger effect = lower value",0.987
same,normalized growth,"S. cerevisiae deletion strains, locus YMR307W, strain GAS1, stronger effect = lower value",0.974 and 0.988
same,normalized growth,"S. cerevisiae deletion strains, locus YNL067W, strain RPL9B, stronger effect = lower value",1
same,normalized growth,"S. cerevisiae deletion strains, locus YNL071W, strain lat1, stronger effect = lower value",0.995
same,normalized growth,"S. cerevisiae deletion strains, locus YNL128W, strain TEP1, stronger effect = lower value",0.997
same,normalized growth,"S. cerevisiae deletion strains, locus YNL175C, strain NOP13, stronger effect = lower value",1.02
same,normalized growth,"S. cerevisiae deletion strains, locus YNL183C, strain NPR1, stronger effect = lower value",0.987
same,normalized growth,"S. cerevisiae deletion strains, locus YNL197C, strain WHI3, stronger effect = lower value",1.12
same,normalized growth,"S. cerevisiae deletion strains, locus YNL209W, strain ssb2, stronger effect = lower value",0.959
same,normalized growth,"S. cerevisiae deletion strains, locus YNL224C, strain SQS1, stronger effect = lower value",1.01
same,normalized growth,"S. cerevisiae deletion strains, locus YNL233W, strain BNI4, stronger effect = lower value",0.984
same,normalized growth,"S. cerevisiae deletion strains, locus YNL248C, strain rpa49, stronger effect = lower value",1.03
same,normalized growth,"S. cerevisiae deletion strains, locus YNL250W, strain rad50, stronger effect = lower value",1.01
same,normalized growth,"S. cerevisiae deletion strains, locus YNL271C, strain bni1, stronger effect = lower value",1.01
same,normalized growth,"S. cerevisiae deletion strains, locus YNL298W, strain CLA4, stronger effect = lower value",1.01
same,normalized growth,"S. cerevisiae deletion strains, locus YNL307C, strain MCK1, stronger effect = lower value",1
same,normalized growth,"S. cerevisiae deletion strains, locus YNL322C, strain KRE1 (second series), stronger effect = lower value",0.963
same,normalized growth,"S. cerevisiae deletion strains, locus YNL322C, strain KRE1, stronger effect = lower value",0.995
same,normalized growth,"S. cerevisiae deletion strains, locus YNR049C, strain mso1, stronger effect = lower value",0.956
same,normalized growth,"S. cerevisiae deletion strains, locus YNR052C, strain pop2, stronger effect = lower value",1
same,normalized growth,"S. cerevisiae deletion strains, locus YOL006C, strain TOP1, stronger effect = lower value",1.04
same,normalized growth,"S. cerevisiae deletion strains, locus YOL012C, strain htz1",0.798
same,normalized growth,"S. cerevisiae deletion strains, locus YOL147C, strain pex11, stronger effect = lower value",0.998
same,normalized growth,"S. cerevisiae deletion strains, locus YOR001W, strain rrp6, stronger effect = lower value",0.979
same,normalized growth,"S. cerevisiae deletion strains, locus YOR061W, strain CKA2, stronger effect = lower value",1.01
same,normalized growth,"S. cerevisiae deletion strains, locus YOR069W, strain VPS5, stronger effect = lower value",1
same,normalized growth,"S. cerevisiae deletion strains, locus YOR070C, strain gyp1, stronger effect = lower value",0.993
same,normalized growth,"S. cerevisiae deletion strains, locus YOR080W, strain dia2, stronger effect = lower value",0.956
same,normalized growth,"S. cerevisiae deletion strains, locus YOR083W, strain WHI5 (second series), stronger effect = lower value",1.02
same,normalized growth,"S. cerevisiae deletion strains, locus YOR083W, strain WHI5, stronger effect = lower value",1.01
same,normalized growth,"S. cerevisiae deletion strains, locus YOR106W, strain vam3, stronger effect = lower value",0.969
same,normalized growth,"S. cerevisiae deletion strains, locus YOR136W, strain idh2, stronger effect = lower value",1.01
same,normalized growth,"S. cerevisiae deletion strains, locus YOR144C, strain elg1, stronger effect = lower value",1
same,normalized growth,"S. cerevisiae deletion strains, locus YOR184W, strain ser1, stronger effect = lower value",1.01
same,normalized growth,"S. cerevisiae deletion strains, locus YOR231W, strain MKK1, stronger effect = lower value",1.04
same,normalized growth,"S. cerevisiae deletion strains, locus YOR265W, strain rbl2, stronger effect = lower value",0.963
same,normalized growth,"S. cerevisiae deletion strains, locus YOR270C, strain vph1, stronger effect = lower value",0.988
same,normalized growth,"S. cerevisiae deletion strains, locus YOR290C, strain snf2, stronger effect = lower value",0.952
same,normalized growth,"S. cerevisiae deletion strains, locus YOR316C, strain cot1, stronger effect = lower value",1.01
same,normalized growth,"S. cerevisiae deletion strains, locus YPL051W, strain arl3, stronger effect = lower value",0.949
same,normalized growth,"S. cerevisiae deletion strains, locus YPL055C, strain LGE1, stronger effect = lower value",0.998
same,normalized growth,"S. cerevisiae deletion strains, locus YPL078C, strain atp4, stronger effect = lower value",1.02
same,normalized growth,"S. cerevisiae deletion strains, locus YPL106C, strain sse1, stronger effect = lower value",0.929
same,normalized growth,"S. cerevisiae deletion strains, locus YPL240C, strain hsp82, stronger effect = lower value",0.974
same,normalized growth,"S. cerevisiae deletion strains, locus YPL241C, strain CIN2, stronger effect = lower value",0.998 and 1.01
same,normalized growth,"S. cerevisiae deletion strains, locus YPL256C, strain CLN2, stronger effect = lower value",1.09
same,normalized growth,"S. cerevisiae deletion strains, locus YPR119W, strain clb2, stronger effect = lower value",0.996
same,normalized growth,"S. cerevisiae deletion strains, locus YPR141C, strain kar3, stronger effect = lower value",0.992
same,normalized growth,"S. cerevisiae deletion strains, locus YPR163C, strain tif3, stronger effect = lower value",0.991
same,normalized growth,"S. cerevisiae deletion strains, locus YPR167C, strain met16, stronger effect = lower value",1
same,normalized growth,"S. cerevisiae deletion strains, strain wtn01, stronger effect = lower value",1.04
same,normalized growth,"S. cerevisiae strains, strain wild type, stronger effect = lower value",1
